Source: PubChem BioAssay (EPA / NIEHS)
Values joined by “and” are separate entries in the source; they are usually repeats but may differ in a detail not shown here. Equal values may be shown once. Records with an inconclusive call do not appear. The source holds several records for some structures; these can differ, active in one and inactive in another. Active and inactive are the calls of the source. The calls were made as follows, unless noted: active = hit-call score of the fitted dose curve at least 0.9, where 1 is the maximum; inactive = score below 0.9.

How the values were obtained:
[1] = read-out: Interleukin-8 (IL8), CXCL8 (gene 3576); test: BSK_3C_IL8: BioMAP Diversity Plus: 3C Assay for Interleukin-8 (IL8) Biomarker Activity (AID 2283020); settings: primary human endothelial cells (HUVEC); actives raise or lower the signal
How it was run: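 Human vascular endothelial cells (umbilical vein) in the 3C system; IL-8 level detected by ELISA at 24 h post-dose, with DMSO as baseline.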

[2] = biological target: human Vitamin D Receptor (VDR), VDR (gene 7421) (UniProt P11473); test: ATG_VDR_TRANS: Attagene TRANS-FACTORIAL HepG2 Assay for human Vitamin D Receptor (VDR) (AID 2283022; active = hit-call score of the fitted dose curve at least 0.9, where 1 is the maximum)
Sequence of human Vitamin D Receptor (VDR), VDR (gene 7421) (P11473 whole entry, looked up, the tested form may be a part): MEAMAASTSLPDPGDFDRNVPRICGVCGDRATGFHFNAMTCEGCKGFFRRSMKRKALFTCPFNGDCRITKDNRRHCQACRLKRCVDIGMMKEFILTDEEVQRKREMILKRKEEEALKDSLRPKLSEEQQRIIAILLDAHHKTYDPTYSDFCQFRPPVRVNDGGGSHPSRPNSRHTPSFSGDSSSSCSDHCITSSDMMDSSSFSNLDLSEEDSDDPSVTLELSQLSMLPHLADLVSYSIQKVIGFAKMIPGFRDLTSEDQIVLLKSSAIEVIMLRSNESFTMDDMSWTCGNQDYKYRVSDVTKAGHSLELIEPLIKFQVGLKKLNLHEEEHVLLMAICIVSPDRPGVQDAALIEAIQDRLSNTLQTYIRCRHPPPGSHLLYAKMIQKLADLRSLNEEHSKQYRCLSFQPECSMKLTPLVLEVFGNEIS
How it was run: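 HepG2 cells were transiently transfected with GAL4-UAS reporter units and a chimeric VDR-Gal4 construct, then dosed for 24 hours. Reporter mRNA was quantified by RT-PCR, fluorescent labeling, HpaI digestion and capillary electrophoresis; gain of signal analysed vs DMSO.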

[3] = BSK_3C_SRB: Viability Assessment in the BioMAP Diversity Plus: 3C Assay (AID 2283023); settings: primary human endothelial cells (HUVEC);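 also: fitted both ways against DMSO so a hit may be signal rise or drop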
How it was run: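 Human umbilical vein endothelial cells in the 3C system, treated 24 h. Total protein measured by 0.1% sulforhodamine B staining after 10% TCA fixation, read at 560 nm; bidirectional fit versus DMSO.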

[4] = read-out: Matrix Metallopeptidase 1 (MMP1), MMP1 (gene 4312); test: BSK_BE3C_MMP1: BioMAP Diversity Plus: BE3C Assay for Matrix Metallopeptidase 1 (MMP1) Biomarker Activity (AID 2283024); settings: primary human bronchial epithelial cells; actives raise or lower the signal
How it was run: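 Dose cells, wait 24 h, run MMP1 ELISA; cells are human bronchial epithelial primaries. Both increases and decreases relative to DMSO counted.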

[5] = BSK_3C_Vis: BioMAP Diversity Plus: 3C Assay for Morphology Visualization (AID 2283025); settings: primary human endothelial cells (HUVEC);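 also: fitted both ways so gain or loss versus DMSO counts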;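 as to AC50: light microscopy image of cell morphology used as background control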
How it was run: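 Endothelial cells from human umbilical vein were treated with test chemicals for 24 h and inspected by light microscopy for changes in cell conformation.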

[6] = read-out: Pselectin, SELP (gene 6403); test: BSK_4H_Pselectin: BioMAP Diversity Plus: 4H Assay for Pselectin Biomarker Activity (AID 2283026); settings: primary human endothelial cells (HUVEC); actives raise or lower the signal
How it was run: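 Human vascular endothelium from umbilical vein; P-selectin measured by ELISA at 24 h post-dose, with cytotoxicity checked by sulforhodamine B total-protein staining in parallel cultures (0.1% SRB after 10% TCA fixation, read at 560 nm).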

[7] = BSK_4H_SRB: Viability Assessment in the BioMAP Diversity Plus: 4H Assay (AID 2283027); settings: primary human endothelial cells (HUVEC);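 also: cells exposed to compound for 24 h before staining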;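 as to AC50: curves fitted both ways versus DMSO so AC50 may be loss or gain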
How it was run: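 Absorbance at 560 nm of SRB-stained total protein served as the viability read-out in confluent primary human umbilical vein endothelium 24 h after chemical treatment. Curves were fitted bidirectionally against DMSO as negative control.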

[8] = BSK_BE3C_SRB: Viability Assessment in the BioMAP Diversity Plus: BE3C Assay (AID 2283028); settings: primary human bronchial epithelial cells
How it was run: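 Human bronchial epithelial primary cells in confluent culture, 24 h after chemical dosing; total protein by 0.1% SRB staining after 10% TCA fixation, read at 560 nm. Bidirectional fitting versus DMSO baseline.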

[9] = read-out: Urokinase-type plasminogen activator receptor (uPAR), PLAUR (gene 5329); test: BSK_4H_uPAR: BioMAP Diversity Plus: 4H Assay for Urokinase-type plasminogen activator receptor (uPAR) Biomarker Activity (AID 2283030); settings: primary human endothelial cells (HUVEC); actives raise or lower the signal
How it was run: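 Human umbilical vein endothelial cells in the 4H system, 24 h after chemical dosing. Cell-surface uPAR measured by ELISA, fitted in both directions versus DMSO; cytotoxicity checked by SRB total protein in parallel cultures.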

[10] = read-out: Human Leukocyte Antigen - DR isotype (HLADR), HLA-DRA (gene 3122); test: BSK_BE3C_HLADR: BioMAP Diversity Plus: BE3C Assay for Human Leukocyte Antigen - DR isotype (HLADR) Biomarker Activity (AID 2283032); settings: primary human bronchial epithelial cells; actives raise or lower the signal
How it was run: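 Signal came from an ELISA for HLA-DR in human bronchial epithelial primary cells harvested 24 h after treatment; gain- and loss-of-signal fitting used DMSO controls as reference.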

[11] = read-out: Interferon-gamma inducible Protein 10 (IP10), CXCL10 (gene 3627); test: BSK_BE3C_IP10: BioMAP Diversity Plus: BE3C Assay for Interferon-gamma inducible Protein 10 (IP10) Biomarker Activity (AID 2283034); settings: primary human bronchial epithelial cells; actives raise or lower the signal
How it was run: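 Using primary human bronchial epithelial cultures, the assay captures IP-10 by ELISA one day (24 h) after exposure. Parallel SRB staining of total protein flags overt cytotoxicity. Fits run bidirectionally relative to DMSO.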

[12] = read-out: Plasminogen activator inhibitor-1 (PAI1), SERPINE1 (gene 5054); test: BSK_BE3C_PAI1: BioMAP Diversity Plus: BE3C Assay for Plasminogen activator inhibitor-1 (PAI1) Biomarker Activity (AID 2283037); settings: primary human bronchial epithelial cells; actives raise or lower the signal
How it was run: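 PAI-1 biomarker levels in treated human bronchial epithelial cells are determined by ELISA at 24 h. Both increases and decreases relative to DMSO are fitted.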

[13] = read-out: urokinase plasminogen activator (uPA), PLAU (gene 5328); test: BSK_BE3C_uPA: BioMAP Diversity Plus: BE3C Assay for urokinase plasminogen activator (uPA) Biomarker Activity (AID 2283038); settings: primary human bronchial epithelial cells; actives raise or lower the signal
How it was run: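 Primary human bronchial epithelial cells, uPA measured by ELISA 24 h after dosing. Bidirectional change relative to DMSO; cytotoxicity checked in parallel cultures by sulforhodamine B total-protein staining.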

[14] = read-out: Urokinase-type plasminogen activator receptor (uPAR), PLAUR (gene 5329); test: BSK_BE3C_uPAR: BioMAP Diversity Plus: BE3C Assay for Urokinase-type plasminogen activator receptor (uPAR) Biomarker Activity (AID 2283039); settings: primary human bronchial epithelial cells; actives raise or lower the signal
How it was run: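 A uPAR ELISA serves as the readout, taken 24 h after treating primary human bronchial epithelial cells. Responses in either direction are fitted against DMSO, which defines baseline activity.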

[15] = read-out: Interleukin-6 (IL6), IL6 (gene 3569); test: BSK_CASM3C_IL6: BioMAP Diversity Plus: CASM3C Assay for Interleukin-6 (IL6) Biomarker Activity for (AID 2283040); settings: primary human coronary artery smooth muscle cells; actives raise or lower the signal
[16] = read-out: Thrombomodulin, THBD (gene 7056); test: BSK_3C_Thrombomodulin: BioMAP Diversity Plus: 3C Assay for Thrombomodulin Biomarker Activity (AID 2283029); settings: primary human endothelial cells (HUVEC); actives raise or lower the signal
How it was run: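 Thrombomodulin ELISA, human primary HUVEC, 24 h post-dose; data fitted in both directions relative to DMSO.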

[17] = read-out: Vascular endothelial growth factor receptor 2 (Homo sapiens) (UniProt P35968); test: BSK_4H_VEGFRII: BioMAP Diversity Plus: 4H Assay for Vascular endothelial growth factor receptor 2 (VEGFR2) Biomarker Activity (AID 2283031); settings: primary human endothelial cells (HUVEC); actives raise or lower the signal;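 as to AC50: cell-surface VEGFR2 protein level quantified by ELISA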
How it was run: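 Primary human umbilical vein endothelial cells (4H system), 24 h exposure; cell-surface VEGFR2 measured by ELISA. Bidirectional fitting versus DMSO; cytotoxicity checked in parallel by SRB total-protein staining.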

[18] = read-out: Monokine induced gamma interferon (MIG), CXCL9 (gene 4283); test: BSK_BE3C_MIG: BioMAP Diversity Plus: BE3C Assay for Monokine induced gamma interferon (MIG) Biomarker Activity (AID 2283035); settings: primary human bronchial epithelial cells; actives raise or lower the signal
How it was run: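 MIG level was determined by ELISA after 24 h chemical treatment of primary human bronchial epithelial cells. Values were fitted bidirectionally with DMSO as the negative control and activity baseline.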

[19] = read-out: Vascular cell adhesion molecule 1 (VCAM1), VCAM1 (gene 7412); test: BSK_4H_VCAM1: BioMAP Diversity Plus: 4H Assay for Vascular cell adhesion molecule 1 (VCAM1) Biomarker Activity (AID 2283033); settings: primary human endothelial cells (HUVEC); actives raise or lower the signal;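 also: cell-surface VCAM-1 protein measured by ELISA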
How it was run: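 Endpoint derived from bidirectional fitting against DMSO controls of VCAM-1 ELISA signal in umbilical vein endothelial cells sampled at 24 h following treatment.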

Measured: AC50

CCN(CC)c1ccc(C=O)c(O)c1
inactive: [1] | [2] | [3] | [4] | [5] | [6] | [7] | [8] | [9] | [10] | [11] | [12] | [13] | [14] | [15]

O=C(O)CCC(F)(F)C(F)(F)C(F)(F)C(F)(F)C(F)(F)C(F)(F)C(F)(F)F
inactive: [1] | [2] | [3] | [6] | [7] | [8] | [16] | [11] | [12] | [13] | [14] | [15]
active: [4] 3.33 µM and 3.8 µM | [10] 2.48 µM and 3.33 µM | [11] 2.32 µM

OCC(O)CC(F)(F)C(F)(F)C(F)(F)C(F)(F)C(F)(F)C(F)(F)C(F)(F)C(F)(F)F (configuration not stated)
inactive: [1] | [2] | [3] | [4] | [6] | [7] | [8] | [16] | [9] | [10] | [11] | [12] | [13] | [14] | [15]

CCN=C1C=CC(=C(c2ccc(N(CC)CC)cc2)c2ccc(N(CC)CC)cc2)c2ccccc21
inactive: [4] | [8] | [17] | [13] | [15]
active: [1] 4.77 µM and 4.29 µM | [3] 1.6 µM and 1.67 µM | [4] 3.21 µM | [6] 1.46 µM and 957 nM | [7] 1.76 µM and 1.74 µM | [9] 4.99 µM and 2.26 µM | [10] 1.85 µM and 1.69 µM | [11] 2.46 µM and 2.22 µM | [18] 2.48 µM and 2.92 µM | [12] 716 nM and 210 nM | [13] 2.03 µM | [14] 1.93 µM and 1.74 µM

OCCCCC(F)(F)C(F)(F)C(F)(F)C(F)(F)F
inactive: [1] | [2] | [3] | [4] | [6] | [7] | [8] | [16] | [9] | [17] | [10] | [11] | [18] | [12] | [13] | [14] | [15]

C[C@]12CC[C@H]3C(=CCc4cc(O)ccc43)[C@@H]1CCC2=O
inactive: [1] | [2] | [3] | [4] | [5] | [6] | [7] | [8] | [9] | [17] | [10] | [19] | [18] | [12] | [13] | [14] | [15]
active: [11] 6.48 µM

CCN(CC)c1ccc(N=Nc2ccccc2)cc1
active: [1] 20 µM | [3] 12.1 µM | [5] 8.8 µM | [6] 11.3 µM | [7] 20 µM | [17] 20 µM | [11] 10.2 µM | [12] 29.3 µM
inactive: [2] | [4] | [8] | [10] | [13] | [14] | [15]
